Source: PubChem (Broad Institute)
aSyn UTR act – Activators via SNCA 5'UTR binding, MLPCN; activity score, % (tested at 7.5 µM), hits read low; 300,000 compounds, 7.1% hits; alpha-synuclein 5'UTR reporter, activators screen; in the data active = activity score below about -60%
A number is an active result; . = inactive. Only a sample is shown.

SMILES	aSyn UTR act
CN(C)c1ccc(/C=N/Nc2nc3ccccc3o2)cc1	.
Cc1scc(C(=O)N/N=C/c2ccc([N+](=O)[O-])o2)c1C	.
Cc1nn(C)cc1/C=C/C(=O)c1ccccc1	-110
Cc1ccc(-n2ncc3c(NCc4ccco4)ncnc32)cc1C	-183
CC1CCc2nc(/C(C#N)=C/c3ccncc3)sc2C1 (stereo not given)	-113.6
O=C(Nc1cccc(-c2nc3ccccc3s2)c1)C1=COCCO1	-81.5
c1cc2c(cnc3cscc32)s1	-69
CCOc1ccc(C2C=C(c3ccccc3)Nc3nnnn32)cc1 (stereo not given)	-151.6
CCOC(=O)C1(Cc2ccccc2)CCCN(C(=O)C=C(C)C)C1 (stereo not given)	-137
CCCOC(=O)c1ccc(NC(=O)c2ccoc2C)cc1	-154
O=C(N/N=C/c1ccccc1[N+](=O)[O-])c1cccs1	-125.3
O=C(NCC1COc2ccccc2O1)c1cccs1 (stereo not given)	-64
COc1ccccc1Nc1ccc(Nc2ccccc2OC)nn1	-171.1
Nc1cnc(-c2ccccc2)nc1Cl	-62.5
CCC1CCCCN1CC(O)Cn1c2ccccc2n2c(=O)cc(C)c(C#N)c12 (stereo not given)	-63.8
CC(=O)c1c(C)[nH]c(C(=O)OCC(=O)N2CCc3ccccc32)c1C	-131
O=Cc1ccc(OCc2ccc3ccccc3c2)cc1	-132.2
CS(=O)(=O)N1CCN(c2nc3ccccc3s2)CC1	-80.2
O=C(Nc1ccc(N2CCCCC2)cc1)c1ccc([N+](=O)[O-])o1	-214.2
Cc1cccc(Cn2c(O)c(N=NC(=S)Nc3ccccc3F)c3ccccc32)c1	.
C/C(=N\Nc1cccc2cccnc12)c1ccc[nH]1	-122.6
O=c1[nH]c(=O)n([C@H]2C[C@H](O)[C@@H](CO)O2)cc1C(F)(F)F	.
CC(C)CC(=O)Nc1ccc2ccccc2c1	-99.1
COc1ccc(-c2cc3nc(C)cc(C)n3n2)cc1	-183
Cc1ccccc1Oc1cc(NC(=O)Cn2cnc([N+](=O)[O-])c2)cc([N+](=O)[O-])c1	-91
SMILES	aSyn UTR act
CN(C)c1ccc(N=Cc2nc(-c3ccccc3)oc2OC(=O)c2ccccc2)cc1	-115.4
O=c1c(-c2cc3ccccc3o2)[n+]([O-])c2ccccc2n1OCc1ccccn1	-174
CC1(CC(=O)N/N=C/c2ccc(OCc3ccc(Cl)cc3Cl)cc2)OCCCO1	-106
O=C(c1ccccc1)c1nc[nH]c1C(=O)Nc1ccccc1	-90.8
CSc1ccc(C(=O)/C=C/c2ccc(N)cc2)cc1	-204
COc1ccc(C(=O)Nc2ccc(Cl)c(Cl)c2)c(OC)n1	-104.5
CC1=CC(=C2C(=O)c3ccccc3C2=O)C=C(C)N1C	-132
O=[N+]([O-])c1cc(-c2n[nH]c(-c3ccccc3)n2)cc([N+](=O)[O-])c1	-75.8
c1ccc(-c2csc(-c3ccc(-c4csnn4)cc3)n2)cc1	-191.7
O=C(/C=C/c1ccc(OCCCF)cc1)Nc1ccnc(-c2ccncc2)n1	-209
Cc1cc(C)n2ncc(C(=O)Nc3ccc(Cl)c(Cl)c3)c2n1	-105.6
O=C(Nc1ccccc1N1CCCC1)c1cc2ccccc2o1	-251.5
Cc1ccc(NC(=O)COC(=O)c2cccc3c2C(=O)c2ccccc2C3=O)c(C)c1	.
O/N=C(/CCc1ccccc1)c1ccc2c(c1)OCCO2	-119.8
OCCc1ccc(O)c(-n2nc3ccccc3n2)c1	-117
N#CC1=C2C=Cc3ccccc3N2CCCC1=O	-74
Cc1ccc(CNC(=O)C2(S(=O)(=O)c3ccccc3)CC=CC2)cc1	-114
C/C(=N\OC(=O)c1ccc(F)cc1)c1sc(-c2ccc(Cl)cc2)nc1C	-211.0
O=C1CSc2ccc(C(=O)NCCC3=CCCCC3)cc2N1	-104
Cc1cccc(NC(=O)c2ccc3c(c2)CCN3S(C)(=O)=O)c1	-202.6
CC(Sc1ccccn1)C(=O)Nc1ccccc1 (stereo not given)	-208.3
CC(=O)Nc1ccccc1C(=O)C(=O)Nc1ccc(F)c(Cl)c1	-123
Cc1cc(NC(=O)COc2ccccc2C)no1	-115.9
N#C/C(=C\c1cccnc1)c1nc2ccccc2[nH]1	-86.0
CCOC(=O)c1c(C)nc2c3ccccc3ccn12	-91
SMILES	aSyn UTR act
O=C(Nc1nccs1)c1sc2cc(Cl)ccc2c1Cl	-115.2
Cc1nc2ccc(NC(=O)CCC3CCCC3)cc2s1	-143.5
C/C(=N/NC(=O)c1ccco1)c1cccc(NC(=O)c2ccc(C)s2)c1	-143
O=C(N/N=C/c1sc(N2CCOCC2)nc1-c1ccccc1)c1cccc(S(=O)(=O)N2CCOCC2)c1	.
CCCC(=O)c1ccc(N2CCCC2)c(F)c1	-139.3
Cc1cc(N/N=C/c2ccc(O)cc2O)nc(-n2nc(C)cc2C)n1	.
NC(=O)COc1ccc(-c2noc(COc3ccccc3[N+](=O)[O-])n2)cc1	-83.8
O=C(/C=C/c1ccc(OC(F)F)cc1)Nc1cccc(S(=O)(=O)NC2=NCCCCC2)c1	-71.8
CC(C)c1cc(C(=O)Nc2cccc(C(F)(F)F)c2)no1	-101.7
O=C(CSc1n[nH]c(-c2ccccc2O)n1)N1CCOCC1	-70
CCCCOc1ccc(NC(=O)C(=O)NCCCn2ccnc2)cc1	.
Cn1cnc2cc(NC(=O)c3ccco3)ccc21	-71
O=C(CCCc1ccccc1)c1ccc2c(c1)OCCO2	.
COc1ccc(OCc2cc(C(=O)N3C[C@H]4CC[C@H]3C4)no2)c(Cl)c1	-81.7
O=C(Nc1nc2ccccc2s1)c1cc2c(s1)-c1ccccc1OC2	-177
Cc1cc(N2CCOCC2)nc2ccc(NC(=O)CCC(=O)N3CCCCC3)cc12	-90
Cc1ccc(Nc2nc(/N=C/N(C)C)n[nH]2)cc1C	-79
O=C1c2ccccc2C(Nc2ccc3c(c2)OCCO3)N1Cc1ccc2c(c1)OCO2 (stereo not given)	-72.3
CC(C)n1nnnc1SCC(=O)Nc1ccc2c(c1)OCCO2	-109
CCOC(=O)c1sc(NC(=O)/C=C/c2ccccc2)nc1C	-95
O=C(Nc1ccccc1)O[C@@H]1C[C@H]2CCC(=O)N3CC[C@@H](C1)[C@@H]23	-135.7
Cc1cc(NS(=O)(=O)c2ccc(NC(=O)c3cc4c(=O)n5ccccc5nc4s3)cc2)nc(C)n1	-79.2
N/C(=N\OC(=O)CC1CCCCC1)c1ccc(Br)cc1	-83
Cc1ccc(NC(=O)c2cc3cccc([N+](=O)[O-])c3[nH]2)cc1	-110.4
CCOc1ccc(OCC(=O)Nc2nccs2)cc1	.
O=C(Cc1ccccc1)NCc1ccc2c(c1)OCO2	-99
Cc1cc(NC(=O)c2noc3c2CCCC3)no1	-107
COc1c(C(=O)Nc2nccs2)ccc2ccccc12	-172.3
COCCNC(=O)COc1ccc(Br)cc1Cl	-68.1
CC(=O)Nc1ccc(NC(=O)c2ccccc2F)cc1	-81.4
